Sampled rows, rich in hits. Any-hit rate of the full collection: about 5.3%.
KDM4E inh – blocks human JMJD2E demethylase activity. B2RXH2. JMJD2E catalytic domain, FDH-coupled NADH fluorescence (FDH is formaldehyde dehydrogenase). Potency, µM (highest dose often 57.1 µM), hits mostly inhibitors. 230,000 tested, 1.6% active. AID 2147; active = well fitted inhibition curve with a large enough effect, not every such curve was filed as active; inconclusive = small, poorly fitted or top-dose-only effect, or another doubt; inactive = no such curve, though single readings can be large or run the other way; also: nearly all actives have a fitted effect of over 50% in size
Target sequence (B2RXH2 1-337 limits assumed): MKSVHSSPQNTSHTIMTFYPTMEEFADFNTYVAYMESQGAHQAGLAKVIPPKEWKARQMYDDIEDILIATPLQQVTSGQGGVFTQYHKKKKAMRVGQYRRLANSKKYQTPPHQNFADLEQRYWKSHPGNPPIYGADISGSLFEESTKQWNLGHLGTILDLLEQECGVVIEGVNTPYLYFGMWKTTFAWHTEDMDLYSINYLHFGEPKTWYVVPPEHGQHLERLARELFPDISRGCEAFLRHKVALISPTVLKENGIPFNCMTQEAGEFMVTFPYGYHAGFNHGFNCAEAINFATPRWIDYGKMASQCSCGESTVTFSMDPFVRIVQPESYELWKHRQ
Sfp PPTase inh – inhibitors of Bacillus subtilis Sfp phosphopantetheinyl transferase; Q9F4F7; Biochemical Sfp PPTase activity, qHTS; Potency, µM, usual class: inhibitors; 310,000 tested, 3.5% active;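 also: the enzyme is Sfp with the accession as filed and its product quenches rhodamine fluorescence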
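Step 1, compound plus 15 nM Sfp-PPTase, 15 min, room temperature. Step 2, add rhodamine-CoA (5 uM) and BHQ-2-YbbR (12.5 uM). Step 3, read 525/598 nm fluorescence at 0 and 30 min.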
Tau fluor cs – counter-screen for tau fibril formation inhibitors; tau K18 P301L Alexa594 fluorescence, heparin fibrillization; Potency, µM (highest dose often 57.7 µM); 280,000 tested, 0.93% active; AID 1463; also: nearly all actives have a fitted effect of over 55% in size
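Human K18 P301L tau (15 uM unlabeled plus 0.24 uM Alexa 594-labeled, final) in 100 mM sodium acetate pH 7 was mixed with compound and 20 uM heparin and incubated 6 hr at 37 C.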
Tau fibril FP – tau fibrillization inhibition (FP). AID 1468. K18 P301L tau heparin fibrillization, Alexa594 FP, 6 h. Potency, µM (highest dose often 57.7 µM), hits mostly inhibitors. 280,000 tested, 0.39% active; also: nearly all actives have a fitted effect of over 55% in size
Target sequence (P10636 561-689 P618L limits assumed): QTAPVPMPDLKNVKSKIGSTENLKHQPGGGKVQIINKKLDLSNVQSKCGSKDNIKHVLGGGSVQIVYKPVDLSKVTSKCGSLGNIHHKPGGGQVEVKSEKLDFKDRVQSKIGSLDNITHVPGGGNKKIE
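Recombinant K18 P301L […], labeled with Alexa 594 at 0.24 uM over 15 uM unlabeled; heparin inducer 20 uM final; 37 C, 6 hr; FP endpoint.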
FBPA coupling cs – inhibits coupling enzyme system, counter-screen for aldolase hits; coupling enzyme system counterscreen, AmpLite Red fluorescence; activity change, negative = inhibition, % at 58.2 µM, hits read low; 290,000 tested, 0.67% active; AID 2472; in the data active = activity change below about -30%
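Compounds tested against the coupling enzymes alone at 57.5 uM final; readout was AmpLite Red fluorescence (525/598 nm) after 20 min at RT.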
Tau fibril ThT – tau fibrillization inhibition (ThT binding). 270,000 tested, 2.1% active. recombinant tau K18 P301L, heparin-induced fibrillization, ThT fluorescence. P10636. Potency, µM (titrated, usually from 57.4 µM), usual class: inhibitors. AID 1460; also: nearly all actives have a fitted effect of over 55% in size
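Fibril formation assay: tau K18 P301L at 15 uM with trace Alexa 594 label, heparin inducer 20 uM, pH 7 sodium acetate buffer, 37 C for 6 hr; endpoint ThT signal.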
A number is an active result; [ ] = another dose, or the depositor's remark. Unless noted, calls follow the shape of the dose curve; as a rule, active = well fitted curve in the direction sought with a large enough effect; inconclusive = small, poorly fitted or top-dose-only effect, or another doubt; inactive = no such curve, though single readings can be large; an effect the other way counts as inactive or inconclusive.

For CCCc1ccc(S(=O)(=O)N2CCC(c3nnc(-c4cccc(C)c4)o3)CC2)cc1 the results were Tau fluor cs inactive, Tau fibril FP inactive and Tau fibril ThT inconclusive.
`CC(=O)c1ccc(NC(=O)c2cc3sccc3n2Cc2ccc(Cl)cc2)cc1` gave Tau fluor cs inconclusive, Tau fibril FP 10µM and Tau fibril ThT inactive.
For O=C(Nc1ccc2c(c1)OCCO2)c1cc2sccc2n1Cc1ccccc1 the results were KDM4E inh inconclusive, Sfp PPTase inh inactive, Tau fluor cs 14.1µM[quencher], Tau fibril FP inactive and Tau fibril ThT inactive.
CCc1cccc(NC(=O)CN2C=NS(=O)(=O)c3ccccc32)c1 was read as Tau fluor cs inactive, Tau fibril FP inconclusive and Tau fibril ThT inactive.
Screening Cc1cc2ncn(-c3ncccc3[N+](=O)[O-])c2cc1C returned Sfp PPTase inh 40µM and FBPA coupling cs inactive.
`O=C(Cc1ccc(F)cc1)Nc1nc(-c2ccc(F)cc2)cs1` gave Sfp PPTase inh inactive and FBPA coupling cs inactive.
Oc1ccccc1-c1nc2c3ccccc3c3ccccc3c2[nH]1 was read as KDM4E inh inconclusive, Sfp PPTase inh inactive, Tau fluor cs 10µM[quencher], Tau fibril FP inactive, FBPA coupling cs -47 and Tau fibril ThT inconclusive.
Screening COC(=O)c1ccccc1N=Nc1c(N)n[nH]c1N returned KDM4E inh inactive, Sfp PPTase inh inactive, Tau fluor cs inactive, Tau fibril FP inactive, FBPA coupling cs inactive and Tau fibril ThT inconclusive.
Screening O=C1NC(=S)S/C1=C1\Sc2ccccc2N1CCCS(=O)(=O)O returned KDM4E inh inactive, Sfp PPTase inh 25µM, Tau fluor cs inactive, Tau fibril FP inactive, FBPA coupling cs inactive and Tau fibril ThT inconclusive.
`CCN(CCCNC(=O)c1cc2c(=O)[nH]c3ccc(C)cc3c2s1)Cc1ccccc1` gave Tau fluor cs inactive, Tau fibril FP inconclusive and Tau fibril ThT inactive.
`Cc1nc2cnc(N3CCNCC3)nc2n(C2CC2)c1=O` gave Sfp PPTase inh inactive and FBPA coupling cs inactive.
c1ccc(Cc2nn3c(Cn4nnc5ccccc54)nnc3s2)cc1 was read as KDM4E inh inactive, Sfp PPTase inh 35µM, Tau fluor cs inactive, Tau fibril FP inactive, FBPA coupling cs inactive and Tau fibril ThT inactive.
`COc1ccc(C(C[N+](=O)[O-])c2c(-c3ccccc3)cc3ccccn23)c(OC)c1` (stereo unspecified) gave KDM4E inh inactive, Sfp PPTase inh 45µM, Tau fluor cs inactive, Tau fibril FP inactive, FBPA coupling cs inactive and Tau fibril ThT inactive.
For Cc1cc(C)cc(NC(=O)CSc2nc3sc4c(c3c(=O)[nH]2)CCCC4)c1 the results were Tau fluor cs inactive, Tau fibril FP inactive and Tau fibril ThT inactive.
COC(=O)c1ccccc1-c1ccc(/C=N/NC(N)=O)o1 was read as KDM4E inh inconclusive, Sfp PPTase inh inactive, Tau fluor cs inactive, Tau fibril FP inactive, FBPA coupling cs inactive and Tau fibril ThT inactive.
CCOc1ccc2[nH]c(=O)c(C(c3nnnn3Cc3ccco3)N3CCN(C)CC3)cc2c1 (stereo unspecified) was read as KDM4E inh inconclusive, Sfp PPTase inh inactive, Tau fluor cs inactive, Tau fibril FP inconclusive, FBPA coupling cs -67 and Tau fibril ThT 14µM.
For CC/C(=N\Nc1ccc([N+](=O)[O-])cc1[N+](=O)[O-])c1ccc(O)cc1 the results were Sfp PPTase inh inactive and FBPA coupling cs inactive.
CC(C)=CCC1=C(OCC(=O)O)C(=O)c2ccccc2C1=O was read as KDM4E inh 14µM, Sfp PPTase inh inconclusive, Tau fluor cs inconclusive, Tau fibril FP inactive, FBPA coupling cs -45 and Tau fibril ThT inconclusive.
For COc1ccc(NC(=O)Nc2ccc3c(c2)N(C)C(=O)CS3)cc1Cl the results were KDM4E inh inactive, Sfp PPTase inh inactive, Tau fluor cs 6.3µM[quencher], Tau fibril FP inconclusive, FBPA coupling cs inactive and Tau fibril ThT inconclusive.
Screening CSCCC(NS(=O)(=O)c1cccs1)C(=O)Nc1ccc(C)c(Cl)c1 (stereo unspecified) returned Tau fluor cs inconclusive, Tau fibril FP inconclusive and Tau fibril ThT inactive.
CCCOc1cccc(C(=O)N(Cc2cc(OC)c(OC)c(OC)c2)C2CCS(=O)(=O)C2)c1 (stereo unspecified) was read as Tau fluor cs inactive, Tau fibril FP inactive and Tau fibril ThT inactive.
`COc1ccc(Oc2ncc3nc(C)c(=O)n(C[C@H]4CCCO4)c3n2)cc1` gave Sfp PPTase inh inactive and FBPA coupling cs inactive.
For Cc1nc(SCc2ccccc2F)c2oc3ccccc3c2n1 the results were KDM4E inh inactive, Sfp PPTase inh 79µM, Tau fluor cs inactive, Tau fibril FP inactive, FBPA coupling cs inactive and Tau fibril ThT inactive.
`CC1(C)CC(=O)C(C=NC2CCCCC2)=C(O)C1` gave KDM4E inh inactive, Sfp PPTase inh inactive, Tau fluor cs inactive, Tau fibril FP inactive, FBPA coupling cs inactive and Tau fibril ThT inactive.
`Cc1ccc(NC(=O)N2CCN(c3nnc(C)c4c(C)n(-c5ccccc5)nc34)CC2)cc1Cl` gave Tau fluor cs inactive, Tau fibril FP inactive and Tau fibril ThT inconclusive.
`CC1CCC(NC(=O)c2ccc3c(c2)N(Cc2cccc(F)c2)C(=O)c2ccccc2S3)CC1` (stereo unspecified) gave Tau fluor cs inactive, Tau fibril FP inactive and Tau fibril ThT inactive.
For Cc1ccc(OCc2nc(-c3ccc(C(=O)N4CCN(c5cc(Cl)ccc5C)CC4)cc3)oc2C)cc1 the results were Tau fluor cs inactive, Tau fibril FP inactive and Tau fibril ThT inactive.
`COc1ccc2[nH]c(-c3ccccc3)cc2c1` gave KDM4E inh inconclusive, Sfp PPTase inh inactive, Tau fluor cs 12.6µM[quencher], Tau fibril FP inactive, FBPA coupling cs inactive and Tau fibril ThT inconclusive.
`CCc1ccc2[nH]c(C(=O)Nc3ccc(F)cc3Br)cc2c1` gave Sfp PPTase inh 56µM and FBPA coupling cs inactive.
`COc1ccc2[nH]cc(CCNc3cc(-c4ccccc4C(F)(F)F)ncn3)c2c1` gave KDM4E inh inactive, Sfp PPTase inh 79µM, Tau fluor cs inactive, Tau fibril FP inactive, FBPA coupling cs inactive and Tau fibril ThT inactive.

High-throughput results as filed in PubChem.
